Results published in PubChem BioAssay AID1159580 (chemical genetic matrix, 2015).
Several values for one entry are separate records, joined by “and”; a condition that tells them apart may be missing. Equal values may be shown once. In all, about 5,500 compounds went through this assay and about 2,000 (36%) were called active. Roughly 18% stayed inconclusive and do not appear here. Cut-off read from the data, not from the text of the source: active = normalized growth mostly below about 0.91 (no sharp cut-off); inconclusive = no clear call, values can overlap the other calls; inactive = mostly above about 0.92. Some of the results follow.

Assay: chemical genetic growth profiling, strain panel (AID 1159580);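 note: tested at 20 µM; growth read once vehicle control cultures reached saturation at 30 °C; 1 = growth at the plate median or of vehicle wells; lower values mean less growth of the strain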
Details: S. cerevisiae deletion strains, growth OD

Measured: normalized growth

COC(=O)C[C@H]1C(C)(C)C2(O)OC34CC2C(=O)[C@]1(C)C3CC[C@]1(C)C4=CC(=O)O[C@H]1c1ccoc1 (some centres not stated)
inactive: locus YAL013W, strain DEP1, hits give low values 1.01 | locus YAL021C, strain ccr4, hits give low values 0.99 | locus YAL026C, strain drs2, hits give low values 0.998 | locus YAL030W, strain snc1, hits give low values 0.99 | locus YBL061C, strain skt5, hits give low values 0.999 | locus YBR009C, strain hhf1, hits give low values 1.01 | locus YBR021W, strain FUR4, hits give low values 0.976 | locus YBR023C, strain chs3, hits give low values 0.99 | locus YBR171W, strain sec66, hits give low values 0.973 | locus YBR229C, strain ROT2, hits give low values 1.01 | locus YBR231C, strain swc5, hits give low values 0.986 | locus YBR279W, strain paf1, hits give low values 0.998 | locus YCL011C, strain gbp2, hits give low values 0.978 | locus YCL016C, strain dcc1, hits give low values 1 | locus YCL029C, strain bik1, hits give low values 1.01 | locus YCL061C, strain MRC1, hits give low values 1.02 | locus YCL069W, strain vba3, hits give low values 0.977 | locus YCR088W, strain abp1, hits give low values 0.978 | locus YDL005C, strain med2, hits give low values 0.991 | locus YDL035C, strain GPR1, hits give low values 1 | locus YDL040C, strain nat1, hits give low values 0.973 | locus YDL074C, strain BRE1, hits give low values 1.01 | locus YDL101C, strain DUN1, hits give low values 1 | locus YDL134C, strain PPH21, hits give low values 1.01 | locus YDL185W, strain tfp1, hits give low values 1.01 | locus YDL192W, strain arf1, hits give low values 1.01 | locus YDR001C, strain nth1, hits give low values 0.991 | locus YDR069C, strain doa4, hits give low values 0.988 | locus YDR101C, strain arx1, hits give low values 1.01 | locus YDR137W, strain rgp1, hits give low values 1.03 | locus YDR150W, strain NUM1, hits give low values 0.993 | locus YDR159W, strain sac3, hits give low values 0.973 | locus YDR162C, strain NBP2, hits give low values 1.02 | locus YDR195W, strain ref2 0.963 | locus YDR297W, strain sur2, hits give low values 0.994 | locus YDR318W, strain mcm21, hits give low values 1 | locus YDR334W, strain swr1, hits give low values 0.975 | locus YDR335W, strain msn5, hits give low values 0.983 | locus YDR388W, hits give low values 1 | locus YDR392W, strain spt3, hits give low values 0.952 | locus YDR502C, strain sam2, hits give low values 0.994 | locus YEL003W, strain gim4, hits give low values 0.992 | locus YEL037C, strain rad23, hits give low values 0.98 | locus YEL061C, strain CIN8 (second series), hits give low values 0.972 | locus YER015W, strain faa2, hits give low values 0.996 | locus YER016W, strain bim1, hits give low values 0.984 | locus YER110C, hits give low values 1.02 | locus YER111C, strain swi4, hits give low values 0.985 | locus YER155C, strain BEM2 (second series), hits give low values 0.993 | locus YER155C, strain BEM2, hits give low values 0.992 | locus YER167W, strain BCK2, hits give low values 0.996 | locus YFR010W, strain ubp6, hits give low values 0.974 | locus YGL078C, strain dbp3, hits give low values 1.02 | locus YGL086W, strain mad1, hits give low values 0.99 | locus YGL167C, strain pmr1, hits give low values 1 | locus YGL173C, strain kem1, hits give low values 0.988 | locus YGL227W, strain vid30, hits give low values 0.983 | locus YGL240W, strain doc1, hits give low values 0.971 | locus YGL248W, strain PDE1, hits give low values 1.01 | locus YGL253W, strain hxk2, hits give low values 0.968 | locus YGR135W, strain pre9, hits give low values 1.01 | locus YGR252W, strain gcn5, hits give low values 1.05 | locus YHR013C, strain ard1, hits give low values 0.988 | locus YHR027C, strain rpn1, hits give low values 0.99 | locus YHR030C, strain SLT2, hits give low values 1 and 0.968 | locus YHR079C, strain IRE1 (second series), hits give low values 1.01 | locus YHR079C, strain IRE1, hits give low values 0.972 | locus YHR094C, strain hxt1, hits give low values 1.02 | locus YHR129C, strain ARP1, hits give low values 1 | locus YHR142W, strain chs7, hits give low values 0.975 | locus YHR200W, strain rpn10, hits give low values 1 | locus YIL066C, strain RNR3, hits give low values 1.01 | locus YIL073C, strain SPO22, hits give low values 1.01 | locus YIL125W, strain kgd1, hits give low values 1.01 | locus YIR030C, strain dcg1, hits give low values 1.01 | locus YJL092W, strain hpr5, hits give low values 0.98 | locus YJL095W, strain BCK1 (second series), hits give low values 0.988 | locus YJL095W, strain BCK1, hits give low values 0.982 and 0.98 | locus YJL115W, strain asf1, hits give low values 0.984 | locus YJL129C, strain trk1, hits give low values 1 | locus YJL134W, strain LCB3, hits give low values 1 | locus YJL154C, strain vps35, hits give low values 0.989 | locus YJL164C, strain tpk1, hits give low values 1 | locus YJL166W, strain qcr8, hits give low values 0.986 | locus YJL168C, strain set2, hits give low values 0.996 | locus YJL187C, strain SWE1 (second series), hits give low values 1.01 | locus YJL187C, strain SWE1, hits give low values 1.01
